Screens (PubChem)
Sa helicase inh = blocks Staphylococcus aureus DNA helicase; purified S. aureus helicase, fluorescence unwinding assay; inhibition, % (concentration not given with the values); 120,000 tested, 0.05% active; AID 485395; in the data active = inhibition above about 25%, passing the limit was not always enough;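 note: 0% = mean of negative control wells and 100% = mean of positive control wells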
Sa growth inh = inhibitors of Staphylococcus aureus growth at 42 °C | S. aureus RN4220 growth, OD600, 20 h; hits give low values | relative growth, % (concentration not given with the values) | 170,000 tested, 0.53% active | AID 720641;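 active = relative growth at most 50% at the other temperature and 20+ points below 30 °C, or under 10% at both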
* marks the source's active call; other numbers are inactive results; . = not tested or not shown; ! = a repeat was not active. An excerpt weighted towards active compounds, which were near 0.52% of everything screened.

SMILES	Sa helicase inh	Sa growth inh
CCn1nc(C)c(/C=N/NC(=O)c2cc(C3CC3)nc3ccccc23)c1C	37	84
N#CCSc1nc2c(sc3ccccc32)c(=O)n1C1CCCCC1	7	78
CCN(Cc1ccccc1)C(=O)Cc1ccccc1	.	103
CC(C)CC(c1ccccc1)C(O)c1ccccc1 (centres undefined)	.	100
O=C(NCc1ccccc1)NC(c1ccccc1)c1nnc(-c2ccccc2)o1 (centres undefined)	7	107
Clc1ccc(-c2nc(NCc3ccco3)c3ccccc3n2)c(Cl)c1	-36	52
CCCCCCNC(=O)n1cc(F)c(=O)[nH]c1=O	.	1.1*
Oc1ccc(Br)cc1C1CC(c2ccccc2)=NC(c2ccco2)N1 (centres undefined)	-4	2.5*
COc1cc2c(cc1OC)C(=O)C(CC1CCN(Cc3ccccc3)CC1)C2 (centres undefined)	.	46*!
O=C(CCn1[nH]c(=O)ccc1=O)Nc1ccc2c(c1)CCC2	3	79
O=C(NC(=S)NCc1ccccc1)C1CCCC1	13	113
COc1cc(/C=C2\SC(=S)N(C3CCS(=O)(=O)C3)C2=O)cc(Br)c1O (centres undefined)	-104	101
COC(=O)CCC(=O)Nc1ccc(-c2nc3ccc(C)cc3s2)cc1	10	.
Cc1ccc(C(=O)OCC(=O)c2ccccc2)cc1NC(=O)c1ccco1	-10	102
CCN(CC)CC(O)COc1ccc(OC)cc1 (centres undefined)	0	.
N#C/C(=C\c1ccc(N2CCCC2)o1)c1ccccc1	-134	77
CS(=O)c1sc(C(=O)OCc2ccccc2)c2c1C(=O)CC(C)(C)C2 (centres undefined)	.	-0.7*
N#CC(C#N)=NNc1ccc(F)cc1C(F)(F)F	-9	-0.7*
Cc1ccc(CNC(=O)c2cccc(Cn3cc(Cl)cn3)c2)cc1	5	90
CCCCc1oc2ccccc2c1C(=O)c1ccc(O)cc1	4	32
S=c1nc(CNc2ccccc2)[nH][nH]1	3	63
O=C(CSc1ccccc1Cl)N1CCCC1	-20	99
CC(C)c1cccc(C(C)C)c1N1C(=O)C=CC1=O	.	6.7*
Cc1c(CCC(=O)O)c(=O)[nH]c2ccccc12	6	110
Cc1ccccc1-n1cnnc1SCC(=O)NC1(C#N)CCCC1	-6	102
SMILES	Sa helicase inh	Sa growth inh
Cc1ccccc1Cn1nnc2c(=O)[nH]c(C3CCN(C(=O)c4ccccc4)CC3)nc21	.	3.5*
CCC(=O)N(CC)Cc1cc2ccccc2[nH]c1=O	3	82
O=C(CSc1nnc(-c2ccc(Cl)cc2)o1)N1CCc2ccccc2C1	12	84
COc1ccc(/C=C2\Cc3ccccc3C2=O)cc1	11	125
CCCCCN1C(C(=O)c2ccccc2)=C(NC(C)=O)c2ccccc2S1(=O)=O	.	112
CS(=O)c1sc(Br)c2c1C(=O)CC(C)(C)C2 (centres undefined)	.	94
Cc1sc2nc(SCC(=O)NC3CCCCC3)[nH]c(=O)c2c1C	4	81
Cc1cccc2nc(-c3ccccn3)c(Nc3ccc(F)cc3)n12	.	1.2*
O=C(Cc1coc2ccc3ccccc3c12)Oc1ccc(-c2nnco2)cc1	15	96
O=S(=O)(Nc1ccccc1Cl)c1ccc2[nH]c(=S)oc2c1	16	83
CCn1c2ccc(Cl)cc2c2cc(Cl)ccc21	.	108
CNc1ccc2cccc(O)c2n1	13	0.4*
Cc1onc(-c2ccccc2)c1C(=O)NC12CC3CC(CC(C3)C1)C2	-7	93
c1ccc(CN2CCCC2)nc1	5	98
COC(=O)c1ccc(-c2csnn2)cc1	.	98
Cc1ccc(NC2SC(=O)N(c3ccc(C)cc3)C2=O)cc1 (centres undefined)	-17	.
C=CC1=C(C(=O)O)N2C(=O)[C@@H](NC(=O)C(=NOCC(=O)O)c3csc(N)n3)[C@H]2SC1	.	-0.2*
O=c1/c(=C/c2cccs2)sc2nnc(-c3ccc(Cl)cc3)n12	.	117
N#Cc1ccsc1NC(=O)C1CC1	-9	.
CC(C)C1O/C(=N\C(=O)Nc2ccc(Cl)c(Cl)c2)NC1=O (centres undefined)	-3	0.5*
N#CC(C#N)=C(Nc1ccccc1Cl)SCc1cccc(F)c1	1	0.1*
Cc1[nH]n2c(=O)cc(-c3ccc(Cl)cc3)nc2c1-c1ccccc1	.	-0.5*
CN(Cn1nc(-c2ccc3c(c2)OCO3)oc1=S)C1CCCCC1	2	45*
CCC(=O)Nc1nnc(-c2cccc(OC)c2)o1	-3	0.6*
Cc1nccc(-c2cccc(N/N=C(\C#N)S(=O)(=O)c3ccccn3)c2)n1	0	95
SMILES	Sa helicase inh	Sa growth inh
O=S(=O)(/C=C/c1ccccc1)N1CCN(Cc2cc3c(cc2O)CCC3)CC1	0	128
CCN(c1ccccc1)S(=O)(=O)c1ccc(Cl)cc1	0	88
O=C(CSc1n[nH]c(=O)n1Cc1ccccc1)NC(=O)Cc1ccccc1	18	111
Cc1ccc(-c2cc(-c3ccccc3)no2)c(O)c1	8	98
O=C(Cc1ccccc1F)N1CCC(c2nc3c(nnn3Cc3ccc(F)cc3)c(=O)[nH]2)CC1	.	68
CCN(CC)CC(O)COc1ccc(C(C)(C)CC)cc1C(C)(C)CC (centres undefined)	-3	-0.7*
CCCCCN1C(C(=O)c2ccccc2)=C(OC(=O)CC)c2ccccc2S1(=O)=O	.	-0.5*
Cc1ccc(S(=O)(=O)NC(C(=O)NC2CCCCC2)C(C)C)cc1 (centres undefined)	-18	94
c1ccc(-n2nnnc2Oc2cccc3cccnc23)cc1	6	-0.3*
CC(C)Nc1ccc(Nc2ccnc3cc4ccccc4cc23)cc1	67*	-1.9*
Cc1cccc(Cn2nnc3c(=O)[nH]c(C4CCN(C(=O)c5ccc(F)cc5)CC4)nc32)c1	.	2.7*
O=C1C(=Cc2cccnc2)C(=O)c2ccccc21	-5	64
COC(=O)c1sc(-c2cccs2)cc1NC(=O)CSCC(=O)O	.	110
Cc1cn(C2CC(O)C(CO)O2)c(=O)[nH]c1=O (centres undefined)	16	81
CC1(C)[C@H](C(=O)O)N2C(=O)C[C@H]2S1(=O)=O	.	87
CCCC(=O)Oc1c[nH]c2ccccc12	.	3.9*
CC(=O)SC1CCS(=O)(=O)C1 (centres undefined)	-5	113
CC(C)(C)NC(=S)Nc1cccc(Cl)c1	10	126
O=C(NC(c1cccs1)c1ccc2cccnc2c1O)C1CCCCC1 (centres undefined)	16	105
COc1cc2cc3c4c(cc(OC)c(OC)c4c2cc1OC)CCN3C	32	6.6*
COc1ccc(/C=C(\C#N)c2ccc(C)cc2)cc1	.	44*
